Source: PubChem BioAssay
Calls of active or inactive are those of the source.

Tests used:
[1] = E. coli DRC41 culture turbidity changes, primary screen, E. coli filamentation inducer project, strain DRC41, OD650, 48 h (AID 1152);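 also: E. coli MC1000 strain DRC41 lacking acrAB efflux pump and sulA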; settings: E. coli DRC41 (acrAB sulA), higher = more signal, called active from +8 up or from −8 down
[2] = small-molecule binders of probe aLefty1, primary screen, biochemical, small-molecule microarray, 635/667 nm fluorescence (AID 1153); settings: higher = more signal;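 also: score merges spot fluorescence with signal-to-noise ratio from the scanned slide images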
[3] = PSAC antagonists in infected red cells, primary screen, cell-based, P. falciparum Indochina, OD700, 1 h (AID 1154); settings: P. falciparum Indochina infected RBC osmotic lysis, higher = more signal, called active from +8 up or from −8 down
[4] = PSAC antagonists in infected red cells, primary screen, cell-based, P. falciparum Indochina, OD700, 2 h (AID 1155);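 also: lysis reports solute entry through the parasite surface anion channel PSAC; channel blockers reduce lysis of infected cells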; settings: P. falciparum Indochina infected erythrocytes, osmotic lysis OD700; higher = more signal, called active from +8 up or from −8 down
[5] = osmotic lysis modulators in infected erythrocytes, primary screen, PSAC antagonist project, cell-based, P. falciparum Indochina, OD700, 3 h (AID 1156); settings: higher = more signal, called active from +8 up or from −8 down
[6] = PSAC antagonists in infected red cells, primary screen, cell-based, P. falciparum Indochina, OD700, 18 h (AID 1157); settings: P. falciparum Indochina infected erythrocytes, osmotic lysis OD700, 18 h; higher = more signal, called active from +8 up or from −8 down
[7] = modulators of S6 phosphorylation in cells, primary screen, cell-based, A549, cytoblot, luminescence, serum-stimulated (AID 1158); settings: A549 phospho-S6 cytoblot, 5 h, higher = more signal;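 also: serum-stimulated A549 lung adenocarcinoma cells; signal is phosphorylated S6 detected by cytoblot immunostaining with HRP secondary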
[8] = biological target: NADPH oxidase 2 (Homo sapiens) (UniProt P04839); assay: NOX2-dependent H2O2 signal modulators, primary screen, NOX inhibitor project, cell-based, HEK293-NOX2, PMA-stimulated, Amplex Red fluorescence (AID 1159); settings: 45 min, higher = more signal, called active from +8 up or from −8 down; also: test concentration not given here
Chain of NADPH oxidase 2 (Homo sapiens) (P04839 whole entry, looked up): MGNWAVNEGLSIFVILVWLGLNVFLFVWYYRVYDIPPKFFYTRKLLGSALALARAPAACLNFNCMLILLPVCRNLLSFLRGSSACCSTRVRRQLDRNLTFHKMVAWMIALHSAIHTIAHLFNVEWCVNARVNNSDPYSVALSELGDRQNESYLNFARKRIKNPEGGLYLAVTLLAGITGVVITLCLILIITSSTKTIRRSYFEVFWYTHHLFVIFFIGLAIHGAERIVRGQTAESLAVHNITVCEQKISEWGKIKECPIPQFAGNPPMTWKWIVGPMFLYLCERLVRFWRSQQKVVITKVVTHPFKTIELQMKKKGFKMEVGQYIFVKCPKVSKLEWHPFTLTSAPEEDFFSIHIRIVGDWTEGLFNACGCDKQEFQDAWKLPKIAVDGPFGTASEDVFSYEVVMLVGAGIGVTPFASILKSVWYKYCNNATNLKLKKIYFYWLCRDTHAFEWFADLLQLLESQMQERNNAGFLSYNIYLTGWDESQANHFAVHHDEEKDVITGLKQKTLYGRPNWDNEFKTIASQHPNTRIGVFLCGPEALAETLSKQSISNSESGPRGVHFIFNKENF

[9] = biological target: NADPH oxidase 4 (Homo sapiens) (UniProt Q9NPH5); assay: NOX4-dependent H2O2 signal modulators, primary screen, NOX inhibitor project, cell-based, HEK293-NOX4, tetracycline-induced, Amplex Red fluorescence (AID 1160); settings: 45 min, higher = more signal, called active from +8 up or from −8 down
Chain of NADPH oxidase 4 (Homo sapiens) (Q9NPH5 whole entry, looked up): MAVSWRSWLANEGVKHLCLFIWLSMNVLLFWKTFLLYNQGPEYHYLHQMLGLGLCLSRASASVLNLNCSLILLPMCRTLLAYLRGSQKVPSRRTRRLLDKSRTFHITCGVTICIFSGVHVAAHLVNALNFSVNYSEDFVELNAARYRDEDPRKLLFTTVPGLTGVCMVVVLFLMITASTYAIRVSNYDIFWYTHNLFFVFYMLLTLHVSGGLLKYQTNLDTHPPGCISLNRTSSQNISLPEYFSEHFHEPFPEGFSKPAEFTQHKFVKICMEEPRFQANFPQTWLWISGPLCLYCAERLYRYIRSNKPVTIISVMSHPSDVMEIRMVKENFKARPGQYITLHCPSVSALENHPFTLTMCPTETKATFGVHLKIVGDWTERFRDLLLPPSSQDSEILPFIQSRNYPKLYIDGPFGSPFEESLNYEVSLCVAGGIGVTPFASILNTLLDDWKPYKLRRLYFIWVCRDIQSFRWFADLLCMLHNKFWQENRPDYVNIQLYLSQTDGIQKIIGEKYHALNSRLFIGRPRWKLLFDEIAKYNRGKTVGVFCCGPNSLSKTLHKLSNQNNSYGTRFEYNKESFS

[10] = biological target: NADPH oxidase 5 (Homo sapiens) (UniProt Q96PH1); assay: NOX5-dependent H2O2 signal modulators, primary screen, NOX inhibitor project, cell-based, HEK293-NOX5, Amplex Red fluorescence (AID 1161); settings: HEK293-NOX5, ionomycin, 45 min, higher = more signal
Chain of NADPH oxidase 5 (Homo sapiens) (Q96PH1 whole entry, looked up): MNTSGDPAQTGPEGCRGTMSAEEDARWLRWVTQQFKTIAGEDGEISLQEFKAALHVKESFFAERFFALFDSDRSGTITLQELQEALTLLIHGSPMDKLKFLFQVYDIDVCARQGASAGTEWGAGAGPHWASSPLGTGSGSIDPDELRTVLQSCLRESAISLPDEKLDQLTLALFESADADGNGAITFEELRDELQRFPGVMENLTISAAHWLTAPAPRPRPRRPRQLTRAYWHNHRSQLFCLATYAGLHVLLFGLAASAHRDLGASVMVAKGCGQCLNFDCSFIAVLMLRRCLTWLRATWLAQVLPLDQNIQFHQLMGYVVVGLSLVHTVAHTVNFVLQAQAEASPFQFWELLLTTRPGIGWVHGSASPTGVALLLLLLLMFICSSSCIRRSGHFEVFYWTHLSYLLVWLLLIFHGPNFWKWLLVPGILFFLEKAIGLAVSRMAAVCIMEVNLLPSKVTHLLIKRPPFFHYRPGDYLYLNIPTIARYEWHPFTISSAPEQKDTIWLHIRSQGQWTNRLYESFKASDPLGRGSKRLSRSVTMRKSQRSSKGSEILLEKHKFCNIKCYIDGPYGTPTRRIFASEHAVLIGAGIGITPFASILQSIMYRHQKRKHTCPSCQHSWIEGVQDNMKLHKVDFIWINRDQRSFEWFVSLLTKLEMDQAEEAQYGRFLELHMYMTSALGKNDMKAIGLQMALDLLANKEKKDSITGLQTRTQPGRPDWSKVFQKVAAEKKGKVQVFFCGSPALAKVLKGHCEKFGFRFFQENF

Compound | z-score [1] | composite z-score [2] | z-score [3] | z-score [4] | z-score [5] | z-score [6] | z-score [7] | z-score [8] | z-score [9] | z-score [10]
COC(=O)[C@@]1(Cc2ccc(F)cc2)[C@H]2c3cc(C(=O)N(C)C)n(Cc4ccc(C(F)(F)F)nc4)c3C[C@H]2CN1C(=O)c1ccccc1 | -1 (inactive) | 0.589 | 1.93 (inactive) | 0.844 (inactive) | 0.893 (inactive) | 0.987 (inactive) | -0.0002 | 0.267 (inactive) | 0.32 (inactive) | 0.568
COCCCNC(=O)[C@]1(Cc2ccccc2CN=[N+]=[N-])N=C(c2ccc(OCCCO)cc2)O[C@@H]1c1ccccc1N=[N+]=[N-] | 0.913 (inactive) | 0.87 | 33.7 (active) | 31.2 (active) | 1.91 (inactive) | 8.54 (active) | 0.0038 | -0.713 (inactive) | 1.06 (inactive) | 1.42
C=CCN1C(=O)[C@]2(O[C@H](CCO)[C@@H]([Si](C)(C)c3ccc(OC)cc3)[C@@H]2C)c2cc(N3C(=O)c4ccccc4Oc4ccccc43)ccc21 | -0.458 (inactive) | 0.568 | 6.17 (inactive) | 2.82 (inactive) | -0.512 (inactive) | 2.95 (inactive) | 0.695 | 0.0876 (inactive) | 0.945 (inactive) | -0.216
C=CCC(OC(C)=O)[C@@H]1[C@@H](N(Cc2ccc(-c3ccccc3)cc2)C(=O)Cc2ccc(OC)cc2)c2cc(OCCCO)ccc2N1C(=O)c1ccc2ccccc2c1 (stereo not given in full) | -0.894 (inactive) | -0.529 | 1.23 (inactive) | 0.384 (inactive) | -0.247 (inactive) | 0.41 (inactive) | -0.111 | -0.48 (inactive) | 0.832 (inactive) | 0.808
CCOC(=O)C1=CCC(c2cccn2C(=O)OC(C)(C)C)N(S(=O)(=O)c2ccc(C)cc2)C1 (stereo not given) | -0.258 (inactive) | 0.245 | 7.3 (inactive) | 1.26 (inactive) | 0.312 (inactive) | 0.486 (inactive) | -0.0414 | -0.035 (inactive) | 0.754 (inactive) | 0.499
COCCOC(=O)N1C(=O)[C@@]2(c3cc(C#CC4=CCCCC4)ccc31)[C@H](C(=O)N1CCCCCCC1)[C@H]1C(=O)O[C@H](c3ccccc3)[C@H](c3ccccc3)N1[C@@H]2c1ccccc1OCCO | 0.857 (inactive) | 1.11 | 0.951 (inactive) | 1.01 (inactive) | -0.249 (inactive) | 0.413 (inactive) | 0.526 | -0.129 (inactive) | 0.322 (inactive) | 0.0795
Cc1c(NC(=O)/C(C#N)=C/C=C/c2ccc([N+](=O)[O-])cc2)c(=O)n(-c2ccccc2)n1C | 0.0351 (inactive) | 0.277 | 2.74 (inactive) | 0.636 (inactive) | 0.206 (inactive) | 0.598 (inactive) | -0.279 | -0.696 (inactive) | 0.0994 (inactive) | 0.714
CCCCC=C[C@@H](NC(=O)C(C)(C)C)c1ccccc1 | -2.16 (inactive) | 0.181 | 2.28 (inactive) | 1.43 (inactive) | -1.46 (inactive) | 1.45 (inactive) | -0.553 | -0.312 (inactive) | -2.16 (inactive) | 1.63
C=CC[C@H](O)c1ccc(O)c2ccccc12 | 0.675 (inactive) | -0.0163 | 1.28 (inactive) | 0.439 (inactive) | 0.168 (inactive) | 0.45 (inactive) | -0.323 | -5.36 (inactive) | -1.98 (inactive) | 1.42
COC(=O)[C@@]1(Cc2ccc(OC)cc2)[C@H]2c3cc(C(=O)N(C)C)n(Cc4c(CO)[nH]cc(C)c4=O)c3C[C@H]2CN1C(=O)c1ccccc1 | -2.08 (inactive) | 0.318 | 2.77 (inactive) | 0.814 (inactive) | 0.072 (inactive) | 0.643 (inactive) | -0.507 | -0.0394 (inactive) | -0.719 (inactive) | -0.777
Cc1ccc(S[C@]2(C(=O)NC(C)C)CC(=O)N(Cc3ccccc3)[C@@H]2c2ccc(CO)cc2I)cc1 | 0.214 (inactive) | 0.164 | 5.59 (inactive) | 0.654 (inactive) | 0.59 (inactive) | 0.231 (inactive) | -0.35 | 0.671 (inactive) | -0.818 (inactive) | 1.76
C=C[C@@H](CO)NS(=O)(=O)c1ccc(Br)cc1 | 3.75 (inactive) | -0.239 | -0.398 (inactive) | -0.68 (inactive) | -1.12 (inactive) | -1.81 (inactive) | 1.36 | 0.908 (inactive) | 1.05 (inactive) | 1.44
COCCCNC(=O)[C@@]1(CCC(=O)OC(C)(C)C)N=C(c2ccc(OCCCO)cc2)O[C@H]1c1ccccc1 | 1.41 (inactive) | 0.0949 | 12.9 (active) | 1.15 (inactive) | 0.384 (inactive) | 0.566 (inactive) | -0.422 | -0.865 (inactive) | 0.388 (inactive) | 0.188
COC(=O)[C@@]1(Cc2ccc(F)cc2)[C@H]2c3cc(C(=O)N4CCCC4)n(Cc4ccc(C(F)(F)F)nc4)c3C[C@H]2CN1C(=O)c1ccccc1 | -0.984 (inactive) | 0.93 | 2.37 (inactive) | 0.229 (inactive) | 2.16 (inactive) | 0.716 (inactive) | -0.186 | 0.0745 (inactive) | 0.488 (inactive) | -2.46
O=C1N(Cc2ccccc2)Cc2ccccc2C[C@@]12COC(c1ccc(OCCCO)cc1)=N2 | -0.595 (inactive) | 0.179 | 20.3 (active) | 4.93 (inactive) | 3.72 (inactive) | 1.48 (inactive) | -0.087 | -5.75 (inactive) | -0.977 (inactive) | -1.8
C=CCNC(=O)[C@H]1[C@@H]2C(=O)O[C@@H](c3ccccc3)[C@@H](c3ccccc3)N2[C@@H](c2ccc(O)cc2)[C@]12C(=O)N(C(=O)OCCOC)c1ccc(C#Cc3ccc(OC)cc3)cc12 | -0.983 (inactive) | 0.216 | 2.57 (inactive) | 1.28 (inactive) | -0.829 (inactive) | 0.0195 (inactive) | -0.376 | 1.62 (inactive) | 0.725 (inactive) | 1.13
COc1ccc(NN2C(C(O)c3ccc(F)cc3)C=CC3C(=O)N(C4CCCCC4)C(=O)C32)cc1 (stereo not given) | -1.24 (inactive) | 0.0561 | 5.76 (inactive) | 1.42 (inactive) | 0.37 (inactive) | 0.856 (inactive) | -0.54 | -1.73 (inactive) | -3.25 (inactive) | -1.23
C=CCOC(=O)[C@H]1[C@@H]2C(=O)O[C@@H](c3ccccc3)[C@@H](c3ccccc3)N2[C@@H](c2ccc(OCCOC(=O)[C@H]3C[C@H]4C(=O)NCC(=O)N4[C@H]3c3cccc(OCCO)c3)cc2)[C@]12C(=O)Nc1ccc(I)cc12 | 0.0133 (inactive) | 1.31 | 5.17 (inactive) | 2.48 (inactive) | 0.939 (inactive) | 1.58 (inactive) | 0.58 | 1.71 (inactive) | 0.956 (inactive) | 1.4
